Only some compounds are listed: those with a hit (about 4.6% of all), similar ones and a draw of the others.
HCV inh: inhibitors of hepatitis C virus infection; AID 651820; Huh7.5.1 HCVcc-Cre infection, luciferase reporter, 44 h; actives 3.4% (n = 340,000); Potency, µM (doses to about 41.8 µM), inactives show top-dose activity change, negative = inhibition, usual class: inhibitors; active = well fitted inhibition curve with a large enough effect; inconclusive = small, poorly fitted or top-dose-only effect, or another doubt; inactive = no such curve, though single readings can be large or run the other way
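Cells (1,000/well) were plated 4 h before compound, then infected with HCVcc-Cre virus (~0.5 moi). After 44 h further culture, infection was read as luciferase luminescence following a 15 min substrate incubation at room temperature.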
Marburg entry inh: Marburg virus entry inhibition | actives 1.8% (n = 300,000) | Potency, µM (titrated, usually from 37.8 µM), inactives show at the highest dose activity change, negative = inhibition, most hits filed as inhibitors | Marburg virus pseudotyped entry inhibition, cell reporter; calls by dose curve; tested in HEK293 cells
VACV Venus inh: vaccinia inhibition (Venus reporter); Vaccinia virus Venus reporter expression, fluorescence; Potency, µM (highest dose often 36.5 µM), for inactives: at the top dose activity change, negative = inhibition, most hits filed as inhibitors; actives 0.46% (n = 330,000); AID 720580; calls by dose curve; tested in A549 cells; note: nearly all actives have a fitted effect of over 30% in size
LASV entry inh: inhibitors of Lassa virus binding or cell entry; actives 1.2% (n = 300,000); Lassa virus pseudotype entry inhibition, cell reporter; Potency, µM (series often up to 37.9 µM), without a hit: at the top dose activity change, negative = inhibition, actives largely listed as inhibitors; calls by dose curve; tested in HEK293 cells; note: nearly all actives have a fitted effect of over 50% in size
VACV mCherry inh: vaccinia inhibition (mCherry reporter) | Potency, µM (titrated, usually from 36.5 µM), without a hit: at the top dose activity change, negative = inhibition, most hits filed as inhibitors | actives 0.63% (n = 310,000) | Vaccinia virus mCherry reporter infection, fluorescence; calls by dose curve; tested in A549 cells; note: nearly all actives have a fitted effect of over 35% in size
Active calls of the source: *; ! = not confirmed by another sample; [ ] = remark or other dose. % is set by controls: 0 for no effect and ±100 for the full control effect; potency is the fitted concentration of half-maximal effect.

What do the screens show for `O=C(Nc1ccc(Cl)cc1)/C(=C/c1cccc(O)c1)c1nc2ccccc2s1`?
HCV inh: 13µM*; Marburg entry inh: inconclusive; VACV Venus inh: 10µM*; LASV entry inh: inconclusive; VACV mCherry inh: 11µM*

Results for Cn1c2c(c(=O)n(C)c1=O)C(c1ccccc1C(F)(F)F)CC(=O)N2 (stereo not drawn) ?
Marburg entry inh: 5%[46.1 µM]; VACV Venus inh: -12%; LASV entry inh: -3%[46.1 µM]; VACV mCherry inh: -3%

Results for COCCNC(=S)N/N=C(\C)c1ccc(Cl)s1 ?
HCV inh: inconclusive; Marburg entry inh: 6%[46.1 µM]; VACV Venus inh: -24%; LASV entry inh: -10%; VACV mCherry inh: 8.9µM*

What do the screens show for `COc1ccc(/C=C/c2c(-c3ccc(OC)cc3)sc3ccc(N4CCOCC4)cc23)cc1`?
HCV inh: -5%; VACV Venus inh: -10%; VACV mCherry inh: inconclusive

How did CO/S(=N\S(=O)(=O)c1ccc(Cl)cc1)c1ccc([N+](=O)[O-])cc1 (stereo not drawn) do in these assays?
Marburg entry inh: 21%; LASV entry inh: inconclusive

Results for Oc1cccc(-c2nc(-c3cccs3)c(-c3cccs3)[nH]2)c1 ?
Marburg entry inh: inconclusive; VACV Venus inh: -18%; LASV entry inh: 1%[46.1 µM]; VACV mCherry inh: -16%

How did O=C(CCCn1c2ccccc2c(=O)c2ccccc21)Nc1ccc(F)cc1Cl do in these assays?
VACV Venus inh: -7%; LASV entry inh: -4%[46.1 µM]; VACV mCherry inh: -17%

How did CCOc1cccc(-c2cc(C(=O)N/N=C/c3ccc(OC)c(CN4CCOCC4)c3)c3ccccc3n2)c1 do in these assays?
HCV inh: -13%; Marburg entry inh: 8.2µM*; VACV Venus inh: -7%; LASV entry inh: inconclusive; VACV mCherry inh: -22%

How did O=C(CCCn1c(=O)[nH]c2ccccc2c1=O)Nc1ccc(F)cc1 do in these assays?
HCV inh: 24%; Marburg entry inh: 5%; VACV Venus inh: -13%; LASV entry inh: 6%; VACV mCherry inh: -3%

What do the screens show for `O=C(O)c1ccc(Nc2nc(-c3ccccc3)nc3ccccc23)cc1`?
HCV inh: -12%

How did Cc1ccc(C2=NS(=O)(=O)N(C)C(C(=O)Nc3ccc(F)cc3F)=C2)cc1 do in these assays?
HCV inh: inconclusive; VACV Venus inh: 0%; VACV mCherry inh: inactive

Results for Cn1c(Cl)cnc1C1CC(=O)c2cc(Cl)ccc2O1 (stereo not drawn) ?
HCV inh: inconclusive; Marburg entry inh: 10µM*; VACV Venus inh: -14%; LASV entry inh: inconclusive; VACV mCherry inh: -2%

Results for CCn1nc(C)c2c(-c3ccccc3)cc(=O)n(C(C)C(=O)NCCc3ccc(Cl)cc3)c21 (stereo not drawn) ?
VACV Venus inh: -4%; LASV entry inh: inconclusive; VACV mCherry inh: -6%

Results for CN(C)c1ccc(CN(Cc2ccco2)C(=O)c2ccc(F)cc2)cc1 ?
Marburg entry inh: inconclusive; VACV Venus inh: 1%; LASV entry inh: inconclusive; VACV mCherry inh: -11%

What do the screens show for `Cc1[nH][nH]c(=O)c1C(c1c(C)[nH][nH]c1=O)c1cn(Cc2ccc(Cl)c(Cl)c2)c2ccccc12`?
HCV inh: 4%; Marburg entry inh: 8.2µM*; VACV Venus inh: -21%; LASV entry inh: inconclusive; VACV mCherry inh: -27%

How did Oc1ccc(C[C@H]2CN([C@@H](Cc3ccccc3)CN3CCC[C@@H]3CN3C(=S)NC[C@@H]3Cc3ccccc3)C(=S)N2CC2CCCCC2)cc1 do in these assays?
VACV Venus inh: -11%; VACV mCherry inh: 6%

Results for COc1ccc(C2=NS(=O)(=O)N(C)C(C(=O)Nc3ccc(C(C)=O)cc3)=C2)cc1OC ?
HCV inh: 11µM*; Marburg entry inh: inconclusive; VACV Venus inh: -20%; LASV entry inh: inconclusive; VACV mCherry inh: -21%

What do the screens show for `Cc1noc(C)c1COC(=O)c1ccc2c(c1)OCCO2`?
HCV inh: -1%; Marburg entry inh: 3%; VACV Venus inh: -17%; LASV entry inh: 13%; VACV mCherry inh: -29%

What do the screens show for `COc1ccc(/C(N)=N/OC(=O)c2ccc(OC)c([N+](=O)[O-])c2)cc1OC`?
HCV inh: 35µM*; Marburg entry inh: inconclusive; VACV Venus inh: -5%; LASV entry inh: inconclusive; VACV mCherry inh: 3%

Results for CCc1nc(-c2ccc(OC)c(OC)c2)cc2cc(OC)c(OC)cc12 ?
HCV inh: 3.2µM*; Marburg entry inh: -3%; VACV Venus inh: -7%; LASV entry inh: 0%; VACV mCherry inh: -8%

How did O=C(O)c1cc(-c2ccccc2)c(N2CCOCC2)s1 do in these assays?
HCV inh: -3%; Marburg entry inh: 7%; VACV Venus inh: -9%; LASV entry inh: 6%; VACV mCherry inh: -17%

How did Clc1ccc(C(c2ccc(Cl)cc2)n2cc[n+](CC(OCc3ccc(Cl)cc3Cl)c3ccc(Cl)cc3Cl)c2)cc1 (stereo not drawn) do in these assays?
HCV inh: inconclusive; Marburg entry inh: 13µM*; VACV Venus inh: 11µM*; VACV mCherry inh: inconclusive

Results for N#CCCN1CCN(C(=S)c2ccc(-c3ccc(Cl)c(Cl)c3)o2)CC1 ?
HCV inh: inconclusive; Marburg entry inh: 14µM*; VACV Venus inh: inconclusive; LASV entry inh: 20µM*

Results for Nc1nnc(N)c2ccccc12 ?
HCV inh: -9%; Marburg entry inh: -20%[46.1 µM]; VACV Venus inh: -6%; LASV entry inh: 9%; VACV mCherry inh: -6%

How did Cc1cc(/C=C2\SC(=Nc3ccccc3)NC2=O)c(C)n1-c1ccc(S(N)(=O)=O)cc1 do in these assays?
HCV inh: 4.5µM*; Marburg entry inh: 8.9µM*; VACV Venus inh: inconclusive; LASV entry inh: inconclusive

How did COC1=CC(=O)O[C@@H](/C=C/c2ccccc2)C1 do in these assays?
HCV inh: -7%; Marburg entry inh: 18%; VACV Venus inh: -7%; VACV mCherry inh: -14%

How did CC1CCc2sc(C(=O)OCC(=O)NCc3ccccc3)cc2C1 (stereo not drawn) do in these assays?
HCV inh: 10%; Marburg entry inh: -22%; VACV Venus inh: -27%; LASV entry inh: 10µM*; VACV mCherry inh: -12%

Results for C/C(=N\NC(=S)NCc1ccccc1)c1cccs1 ?
HCV inh: inconclusive; Marburg entry inh: 6%[46.1 µM]; VACV Venus inh: -16%; LASV entry inh: -6%; VACV mCherry inh: -9%

How did Oc1cc2c(cc1O)[C@H]1c3ccccc3CNC1CC2 (stereo partly drawn) do in these assays?
Marburg entry inh: 16µM*

Results for CCOc1ccc(NC(=O)C2Cc3ccccc3N2C(=O)c2ccccc2)cc1 (stereo not drawn) ?
VACV Venus inh: -2%; LASV entry inh: -19%[46.1 µM]; VACV mCherry inh: -11%

Results for O=C(CSc1nc2ccsc2c(=O)n1Cc1ccccc1Cl)NCc1ccc(F)cc1 ?
Marburg entry inh: 13%[46.1 µM]; VACV Venus inh: -7%; LASV entry inh: -21%[46.1 µM]; VACV mCherry inh: -10%

What do the screens show for `Cc1ccc(C(C)C)c(OCCNC(=O)c2cncc(Br)c2)c1`?
HCV inh: -12%; Marburg entry inh: inconclusive; VACV Venus inh: -26%; LASV entry inh: inconclusive

How did CCOC(=O)c1c(-c2ccc(C)cc2)csc1NC(=O)c1cc(=O)c2cc(C)c(C)cc2o1 do in these assays?
Marburg entry inh: 18%[46.1 µM]; VACV Venus inh: 0%; LASV entry inh: 5%[46.1 µM]; VACV mCherry inh: -20%

How did NS(=O)(=O)c1ccc(Nc2nc(-c3cccnc3)cs2)cc1 do in these assays?
HCV inh: 13µM*; Marburg entry inh: inconclusive; VACV Venus inh: -22%; LASV entry inh: 3%; VACV mCherry inh: -28%

What do the screens show for `O=C(Nc1ccn(CCCNCc2ccc3c(c2)OCO3)c(=O)n1)OCc1ccccc1`?
HCV inh: 10µM*; VACV Venus inh: -17%; VACV mCherry inh: inactive

Results for COc1cc(/C=N/NC(=O)COc2ccc(C)cc2)ccc1OC(=O)c1cccs1 ?
HCV inh: 29%; Marburg entry inh: 10%; VACV Venus inh: 6%; LASV entry inh: 9.2µM*; VACV mCherry inh: 9%

High-throughput results as filed in PubChem BioAssay.
